Assay [1] can be described thus: qHTS of pediatric cancer cell lines to identify multiple opportunities for drug repurposing: Primary screen for TC32 cells (AID 1347089). Also: nearly all actives have a fitted effect of over 60% in size. Also: potency is read from the fitted curve at half-maximal effect. In short, it runs like this:
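In the primary qHTS, MIPE compounds were tested at 11 concentrations (0.78 nM to 46 µM) and NPC compounds at 8 (0.59 nM to 46 µM) on TC32 cells for 48 h. CellTiter-Glo luminescence gave viability.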

Assay [2] is described as follows: qHTS of pediatric cancer cell lines to identify multiple opportunities for drug repurposing: Primary screen for DAOY cells (AID 1347090). Also: nearly all actives have a fitted effect of over 55% in size. Also: potency is read from the fitted curve at half-maximal effect. Summed up: (§1)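 Cell viability, CellTiter-Glo luminescence; 500-1,000 cells/well, 8- or 11-point titration, 48 h compound exposure at 37 degrees C, 5% CO2. Controls: DMSO neutral, bortezomib 2.3 µM final as positive.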
On the technique in general: In qHTS, concentration-response curves come from the screen itself.

The nature of assay [3]: qHTS of pediatric cancer cell lines to identify multiple opportunities for drug repurposing: Primary screen for SJ-GBM2 cells (AID 1347091). Also: potency is read from the fitted curve at half-maximal effect. In short, it runs like this:
as §1

Assay [4] in a line: qHTS of pediatric cancer cell lines to identify multiple opportunities for drug repurposing: Primary screen for A673 cells (AID 1347092). Also: nearly all actives have a fitted effect of over 45% in size. Also: potency is read from the fitted curve at half-maximal effect. Summed up:
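48 h compound exposure, A673, 500-1,000 cells/well, 37 degrees C/5% CO2. MIPE: 11-point, 0.78 nM-46 µM; NPC: 8-point, 0.59 nM-46 µM (final). Readout CellTiter-Glo luminescence after 15 min RT.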

A short description of assay [5]: qHTS of pediatric cancer cell lines to identify multiple opportunities for drug repurposing: Primary screen for SK-N-MC cells (AID 1347093). Also: potency is read from the fitted curve at half-maximal effect. In short, it runs like this:
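Metabolically active cells were quantified by ATP-dependent luminescence (CellTiter-Glo, 15 min at room temperature) following 48 h treatment. Cells had been plated at 500-1,000 per well and settled for 5 h beforehand.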

Assay [6] can be described thus: qHTS of pediatric cancer cell lines to identify multiple opportunities for drug repurposing: Primary screen for NB-EBc1 cells (AID 1347095). In short, it runs like this:
(§2)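 Primary screen of approved and investigational compounds on cells in growth media at 37 degrees C, 5% CO2. MIPE set at 11-point and NPC set at 8-point dilutions; viability scored by ATP-based luminescence at 48 hours.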

A short description of assay [7]: qHTS of pediatric cancer cell lines to identify multiple opportunities for drug repurposing: Primary screen for U-2 OS cells (AID 1347096). Also: nearly all actives have a fitted effect of over 50% in size. In short, it runs like this: (§3)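 Cells (500-1,000/well) rested 5 h, then received compounds for 48 h; metabolically active cells were measured by CellTiter-Glo luminescence. Final concentrations spanned up to 46 µM (MIPE, 11-point) or 0.59 nM-46 µM (NPC, 8-point) in primary screens, 11-point in follow-ups.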

A short description of assay [8]: qHTS of pediatric cancer cell lines to identify multiple opportunities for drug repurposing: Primary screen for Saos-2 cells (AID 1347097). Also: nearly all actives have a fitted effect of over 40% in size. Summed up:
as §2

Assay [9] can be described thus: qHTS of pediatric cancer cell lines to identify multiple opportunities for drug repurposing: Primary screen for SK-N-SH cells (AID 1347098). Also: nearly all actives have a fitted effect of over 65% in size. Also: potency is read from the fitted curve at half-maximal effect. Summed up: as §3
The nature of assay [10]: qHTS of pediatric cancer cell lines to identify multiple opportunities for drug repurposing: Primary screen for NB1643 cells (AID 1347099). Also: nearly all actives have a fitted effect of over 50% in size. In short, it runs like this: as §2
Assay [11] in a line: qHTS of pediatric cancer cell lines to identify multiple opportunities for drug repurposing: Primary screen for LAN-5 cells (AID 1347100). Also: potency is read from the fitted curve at half-maximal effect. In short, it runs like this:
as §3

Assay [12] is described as follows: qHTS of pediatric cancer cell lines to identify multiple opportunities for drug repurposing: Primary screen for BT-12 cells (AID 1347101). Also: nearly all actives have a fitted effect of over 25% in size. In short, it runs like this:
as §3

Assay [13] in a line: qHTS of pediatric cancer cell lines to identify multiple opportunities for drug repurposing: Primary screen for Rh18 cells (AID 1347102). Also: nearly all actives have a fitted effect of over 65% in size. In short, it runs like this:
as §3

Assay [14] can be described thus: qHTS of pediatric cancer cell lines to identify multiple opportunities for drug repurposing: Primary screen for RD cells (AID 1347104). Also: nearly all actives have a fitted effect of over 55% in size. In short, it runs like this:
as §2

Assay [15] can be described thus: qHTS of pediatric cancer cell lines to identify multiple opportunities for drug repurposing: Primary screen for BT-37 cells (AID 1347094). Also: potency is read from the fitted curve at half-maximal effect. Summed up: as §2
The nature of assay [16]: qHTS of pediatric cancer cell lines to identify multiple opportunities for drug repurposing: Primary screen for OHS-50 cells (AID 1347103). Also: nearly all actives have a fitted effect of over 40% in size. Also: potency is read from the fitted curve at half-maximal effect. Summed up:
as §3

The structures appear in SMILES notation. Inconclusive results are not listed. A number with no mark means an inactive call. The source made the active and inactive calls. Calls follow the shape of the dose curve; as a rule, active = well fitted curve in the direction sought with a large enough effect; inconclusive = small, poorly fitted or top-dose-only effect, or another doubt; inactive = no such curve, though single readings can be large; an effect the other way counts as inactive or inconclusive.

This is an account of results in PubChem BioAssay (NCATS).

In the case of `O=C(O)CCNC(=O)c1ccccc1`, the Potency entry in assay [1], in assay [2], in assay [3], in [4], in assay [5] and in assay [6] was “inactive” each time. In addition, the Potency result in [7], in assay [8], in assay [9], in [10], in assay [11] and in assay [12] was “inactive” throughout. The Potency result in [13] and in assay [14] was “inactive” each time.
With `CC(CNC1CCCCC1)OC(=O)c1ccccc1` (stereo unspecified), the Potency entry in assay [1], in [2], in assay [3], in assay [4], in assay [5] and in [15] was “inactive” throughout. For the same molecule, the Potency entry in [7], in assay [9], in [10], in assay [11], in [13] and in assay [16] was “inactive” in each case. Moreover, the Potency result in [14] was “inactive”.
For `NS(=O)(=O)Cc1noc2ccccc12`, the Potency entry in assay [1], in assay [2], in assay [3], in assay [4], in assay [5] and in assay [7] was “inactive” each time. The Potency result in [8], in assay [9], in assay [10], in assay [11], in assay [12] and in [13] was “inactive” in each case. Further, the Potency entry in [16] and in [14] was “inactive” each time.
With `CCc1cc(Cl)c(OC)c(C(=O)NC[C@@H]2CCCN2CC)c1O`, the Potency result in [1], in [2], in [3], in assay [4], in assay [5] and in [7] was “inactive” each time. Moreover, the Potency result in assay [8], in [9], in [10], in assay [11], in assay [12] and in assay [13] was “inactive” each time. Besides, the Potency entry in assay [14] was “inactive”.
For `CCOc1ccccc1C(N)=O`, the Potency entry in assay [1], in assay [2], in [3], in assay [4], in assay [5] and in [15] was “inactive” each time. The Potency entry in assay [7], in assay [8], in assay [11], in assay [12], in [13] and in assay [16] was “inactive” each time. In addition, the Potency in assay [9] is 30700 nM (active).
Take `CCCCCCCCCCCCCCCC(=O)O`: the Potency result in [1], in [2], in [3], in assay [4], in [5] and in [6] was “inactive” in each case. Moreover, the Potency entry in assay [7], in [8], in assay [9], in assay [10], in assay [11] and in [12] was “inactive” throughout. Further, the Potency result in assay [13], in [16] and in assay [14] was “inactive” in each case.
In the case of `CCN(CC)CCOc1ccccc1C(=O)CCc1ccccc1`, the Potency result in assay [1], in [2], in assay [3], in [4], in [5] and in assay [15] was “inactive” each time. Further, the Potency result in assay [6], in assay [7], in [11], in assay [12], in [13] and in assay [14] was “inactive” throughout.
`CN1CCN(c2cc3c(cc2F)c(=O)c(C(=O)O)cn3-c2ccc(F)cc2)CC1`: the Potency result in assay [1], in assay [2], in assay [3], in assay [4], in assay [5] and in assay [6] was “inactive” in each case. Also, the Potency entry in [7], in [8], in assay [9], in assay [11], in [12] and in [13] was “inactive” each time. In addition, the Potency result in assay [14] was “inactive”.
Take `CC(=O)Nc1ccc(CC(=O)O)cc1`: the Potency entry in assay [1], in assay [2], in [3], in assay [4], in [5] and in assay [6] was “inactive” in each case. Also, the Potency entry in [7], in assay [9], in assay [10], in [11], in [13] and in assay [14] was “inactive” each time.
For the molecule `CCCCCCCCCCCCCCCCO`, the Potency entry in assay [1], in [2], in assay [3], in assay [4], in assay [5] and in assay [7] was “inactive” in each case. In addition, the Potency result in assay [8], in assay [9], in assay [11], in assay [12], in assay [13] and in [16] was “inactive” throughout. In assay [14], the Potency result was “inactive”.
Consider `C=C[C@H]1CN2CC[C@H]1C[C@H]2[C@H](O)c1ccnc2ccc(OC)cc12`, for which the Potency entry in assay [1], in [2], in assay [3], in assay [4], in assay [5] and in assay [6] was “inactive” each time. Further, the Potency result in assay [7], in assay [10], in [11], in assay [12], in assay [13] and in assay [14] was “inactive” each time.
Turning to `CCCCCCCCOc1ccc(C(=O)c2ccccc2)c(O)c1`, the Potency result in assay [1], in [2], in assay [3], in assay [4], in assay [5] and in assay [7] was “inactive” in each case. Further, the Potency result in [8], in [9], in [10], in [11], in [12] and in [13] was “inactive” in each case. The Potency entry in assay [16] and in [14] was “inactive” throughout.
Turning to `NS(=O)(=O)c1ccc(Cl)c(S(N)(=O)=O)c1`, the Potency entry in assay [1], in [2], in assay [3], in assay [4], in [5] and in assay [6] was “inactive” each time. Further, the Potency result in [7], in assay [8], in assay [9], in assay [10], in assay [11] and in assay [12] was “inactive” throughout. Besides, the Potency entry in [13], in assay [16] and in assay [14] was “inactive” throughout.
Consider `Nc1nc(Cl)nc2c1ncn2[C@@H]1O[C@H](CO)[C@@H](O)[C@@H]1F`, for which the Potency in assay [1] was 264 nM (active); in assay [2] it was 422 nM (active); in [3], 26.6 nM (active); in assay [4], 422 nM (active); in [5], 29.9 nM (active); in assay [15], 309 nM (active). For the same molecule, the Potency was 335 nM (active) in assay [11] and 195 nM (active) in assay [16]. In addition, the Potency entry in assay [7], in assay [13] and in [14] was “inactive” throughout.
`CC1=C(C(=O)O)N2C(=O)[C@@H](NC(=O)[C@H](N)c3ccccc3)[C@H]2SC1`: the Potency result in [1], in [2], in assay [3], in [4], in assay [5] and in assay [15] was “inactive” in each case. In addition, the Potency entry in assay [7], in [9], in assay [11], in [12], in [13] and in [14] was “inactive” each time.
With `CN1CCC(OC(c2ccccc2)c2ccccc2)CC1`, the Potency result in assay [1], in assay [2], in [3], in assay [4], in [5] and in assay [15] was “inactive” throughout. Moreover, the Potency result in assay [7], in assay [8], in assay [9], in [10], in [11] and in [13] was “inactive” in each case. For the same molecule, in assay [14], the Potency entry is “inactive”.
On to `OC(C#CCN1CCCC1)(c1ccccc1)c1ccccc1`, for which the Potency result in [1], in assay [2], in [3], in assay [4], in assay [5] and in [6] was “inactive” throughout. For the same molecule, the Potency entry in assay [7], in [8], in assay [9], in [10], in [11] and in assay [12] was “inactive” throughout. The Potency result in assay [13] and in assay [14] was “inactive” throughout.
`O=C(Nc1ccc([N+](=O)[O-])cc1)Nc1ccc([N+](=O)[O-])cc1`: the Potency entry in assay [1], in assay [2], in [3], in assay [4], in [5] and in assay [6] was “inactive” in each case. Moreover, the Potency entry in [7], in assay [8], in assay [9], in assay [10], in assay [11] and in assay [13] was “inactive” throughout. In addition, in assay [14], the Potency result is “inactive”.
